The text below walks through data of PubChem BioAssay (NCATS).

Values joined by “and” are separate entries in the source; they are usually repeats but may differ in a detail not shown here. Equal entries are not always repeated. Results filed as inconclusive are left out. Where a call stands in place of a potency, no number is given. Active and inactive are the calls of the source. Calls come from the whole dose curve; as a rule, active = well fitted curve in the direction sought with a large enough effect; inconclusive = small, poorly fitted or top-dose-only effect, or another doubt; inactive = no such curve, though single readings can be large; an effect the other way counts as inactive or inconclusive.

Sequence of Cellular tumor antigen p53 (Homo sapiens) (P04637 whole entry, looked up): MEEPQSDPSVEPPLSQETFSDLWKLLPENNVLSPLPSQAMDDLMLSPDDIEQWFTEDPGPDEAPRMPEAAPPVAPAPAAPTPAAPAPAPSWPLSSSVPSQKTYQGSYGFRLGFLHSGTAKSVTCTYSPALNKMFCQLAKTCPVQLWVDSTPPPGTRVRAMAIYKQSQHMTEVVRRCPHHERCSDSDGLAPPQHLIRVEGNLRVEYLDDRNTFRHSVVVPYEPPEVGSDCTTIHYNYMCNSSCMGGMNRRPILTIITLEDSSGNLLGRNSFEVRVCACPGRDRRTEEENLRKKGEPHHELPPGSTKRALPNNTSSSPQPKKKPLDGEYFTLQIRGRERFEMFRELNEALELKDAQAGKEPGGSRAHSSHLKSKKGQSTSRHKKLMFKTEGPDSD

The target in one experiment is Cellular tumor antigen p53 (Homo sapiens) (UniProt P04637). The experiment is described as follows: Primary qHTS for small molecule compounds that upregulate eGFP-tagged delta133p53alpha (in N-terminal) cells. (AID 2060322).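 Note: cells pre-induced with doxycycline then dosed without doxycycline; nearly all actives have a fitted effect of over 75% in size.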 The conditions noted are these: NCI-H358 eGFP-delta133p53alpha fluorescence, 24 h; activation: active compounds read high. A digest of the protocol:
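NCI-H358 cells pre-induced 24 h with 10 ng/ml doxycycline for eGFP-delta133p53alpha, plated dox-free and exposed 24 h at 37C to titrated compounds. Fixed, Hoechst-stained; gated GFP peak intensity by laser scanning cytometry, normalized to DMSO (0%) and 57.5 uM 5-azacytidine (100%).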
For `COc1nccc(-c2c(-c3ccc(F)cc3)ncn2C2CCC(O)CC2)n1` (stereo not given), the activation was 22% (inactive) and -24.1% (inactive).
Same read-out and setting: in the case of `CNC(=O)c1cccc2cc(Oc3ccnc4cc(OCC5(N)CC5)c(OC)cc34)ccc12` it was 12.5% (inactive); in that of `Cc1ccccc1-n1nc(-c2c(-c3ccc(F)cc3)nn3c2NC[C@@H](CO)C3)ccc1=O`, 2.68% (inactive); in that of `CC1(C)CN(C(=O)c2ccc(-c3cccc4nc(NC(=O)C5CC5)nn34)cc2)C1`, 5% (inactive).
Consider `Cc1cc(F)c(C(=O)Nc2cccc(-c3nncn3C(C)C)n2)cc1-n1cnc(C2CC2)c1`, for which the activation is 35% (inactive).
Same read-out and setting: in the case of `C[C@@H](c1ccc2nccn2c1)n1nnc2ncc(-c3cnn(C)c3)nc21` it was 2.86% (inactive).

The target of the next experiment is Aldehyde dehydrogenase, mitochondrial (Homo sapiens) (UniProt P05091). The experiment is described as follows: qHTS for Inhibitors of the Aldehyde Dehydrogenase Family (ALDH2) Primary screen (AID 2061308). Note: nearly all actives have a fitted effect of over 55% in size. Conditions: ALDH2 enzyme inhibition qHTS, 1536-well; series mostly up to 56 µM.
Regarding `CN(C)CC(=O)N1CCC(c2ccc(NC(=O)c3ncc(C#N)[nH]3)c(C3=CCCCC3)c2)CC1`, the Potency entry is “inactive”.
As to `Nc1ncnc2c1ncn2[C@@H]1O[C@H](CO)C[C@H]1O`, the Potency result was “inactive”.
Consider `Cc1ccccc1C(=O)c1ccc(Nc2ccc(Br)cc2N)cc1Cl`, for which the Potency result is “inactive”.
Same read-out and setting: in the case of `Nc1nccc(Oc2ccc(NC(=O)c3c[nH]cc(-c4ccc(F)cc4)c3=O)cc2F)c1Cl` it was “inactive”; in that of `O=C(O)c1ccc(Nc2ncc3c(n2)-c2ccc(Cl)cc2C(c2c(F)cccc2F)=NC3)cc1`, “inactive”; in that of `Nc1cccc(S(=O)(=O)N2CCCN(S(=O)(=O)c3ccc4c(c3)OCCO4)CC2)c1`, “inactive”.
On the same count and under the same terms, in the case of `Nc1nc(OCc2cc(Br)cs2)c2[nH]cnc2n1` it was “inactive”; in that of `CC[C@H](NC(=O)[C@H](CS(=O)(=O)CC1CC1)N[C@@H](c1ccc(F)cc1)C(F)(F)F)C(=O)C(=O)NC1CC1`, “inactive”.
The same measure, in the same setting: as for `Cc1cc(C(=O)Nc2cc(Oc3ccc4nc(NC(=O)C5CC5)cn4n3)ccc2C)n(C)n1`, the entry is “inactive”.
Turning to `Cc1cnc(CNC(=O)c2c(=O)c3ccc(N4CCCN(C)CC4)nc3n3c2sc2ccccc23)cn1`, the activity change, negative = inhibition was 8.69% [at 11.2 µM] (inactive).
For `COc1cc2nccc(Oc3ccc(NC(=O)Nc4cc(C)on4)c(Cl)c3)c2cc1OC`, the Potency entry is “inactive”.
The same measure, in the same setting: as for `O=c1[nH]c([C@@H]2CCCN2)nc2c1oc1ccc(Cl)cc12`, the entry is “inactive”; as for `Cc1cc(SCc2sc(-c3ccc(C(F)(F)F)cc3)nc2C)ccc1OCC(=O)O`, “inactive”; as for `O=C(NC1CCOCC1)c1ccc(-c2cc(-c3cn[nH]c3-c3ccccn3)ccn2)cc1`, “inactive”.
Still for that read-out and setting: in the case of `Cc1csc(-c2nnc(Nc3ccc(Oc4ncccc4-c4ccnc(N)n4)cc3)c3ccccc23)c1` it was “inactive”; in that of `CC(C)(C)Cn1c(N)nc2ccc(-c3[nH]c(C(C)(C)C)nc3-c3ccc(F)cc3)nc21`, “inactive”.
In the case of `COc1ccc(-c2c(-c3ccc(O)cc3O)n[nH]c2C)cc1`, the Potency entry is “inactive”.
Regarding `C[C@@H]1CCN(C(=O)N2CCCC2)C[C@@H]1N(C)c1ncnc2[nH]ccc12`, the Potency result was “inactive”.
Still for that read-out and setting: in the case of `Cc1cc2c(cc1C1(c3ccc(C(=O)O)cn3)CC1)C(C)(C)CCC2(C)C` it was “inactive”; in that of `Cn1c2cc(S(C)=O)sc2c2cnn(Cc3cccc(N)c3)c(=O)c21` (stereo not given), “inactive”.
`Cc1cccc(Nc2nc(-c3ccncc3)cs2)c1`: the Potency entry is “inactive”.
Consider `COc1cc(Nc2ncc3c(n2)-c2ccc(Cl)cc2C(c2c(F)cccc2OC)=NC3)ccc1C(=O)O`, for which the Potency result was “inactive”.
As for `CCN(CCCOc1ccc2c(Nc3cc(CC(=O)Nc4cccc(F)c4)[nH]n3)ncnc2c1)CCOP(=O)(O)O`, the Potency entry is “inactive”.
With `O=C(NC[C@H](O)CN1CCc2ccccc2C1)c1ccnc(NC2CCC2)c1`, the Potency result is “inactive”.
Still for that read-out and setting: in the case of `COc1cc(F)c(F)c(Nc2ccc(I)cc2F)c1NS(=O)(=O)C1(C[C@H](O)CO)CC1` it was “inactive”; in that of `CC(C)(C)c1cc(NC(=O)Nc2ccc(-c3cn4c(n3)sc3cc(OCCN5CCOCC5)ccc34)cc2)no1`, “inactive”; in that of `CN(NC(=O)CC(=O)NN(C)C(=S)c1ccccc1)C(=S)c1ccccc1`, “inactive”.
On the same count and under the same terms, in the case of `CNC(=O)c1ccc(C)c(-n2c(C)cc(OCc3ccc(F)cc3F)c(Br)c2=O)c1` it was “inactive”; in that of `CN1CCN(C(=O)c2ccc3cc(CCNc4ncnc5ccc(C#N)cc45)ccc3c2)CC1`, “inactive”.
`CCCCCN(CCC12CC3CC(CC(C3)C1)C2)C(=O)NCCCc1ccncc1`: the Potency result was “inactive”.
On to `CC(C)(O)CC(=O)NCCn1ccc2ncnc(Nc3ccc(Oc4cccc(C(F)(F)F)c4)c(Cl)c3)c21`, for which the Potency entry was “inactive”.
Still for that read-out and setting: in the case of `O=C(O)c1ccc(O)c2ncc(N3CCOCC3)cc12` it was “inactive”; in that of `CC[C@@](C)(Nc1ccnc(-c2c[nH]c3ncccc23)n1)C(=O)NCC(F)(F)F`, “inactive”; in that of `CC(C)(C)Sc1c(CC(C)(C)C(=O)O)n(Cc2ccc(Cl)cc2)c2ccc(OCc3ccc4ccccc4n3)cc12`, “inactive”.
